We go through 52 compounds from ChEMBL document CHEMBL4513216, “Probing the Open Global Health Chemical Diversity Library for Multistage-Active Starting Points for Next-Generation Antimalarials” (ACS Infect Dis, 2020).

The campaign covered roughly 69,000 compounds. About 8,600 (12%) showed an effect of 50% or more. Many of the other results were omitted from the sample, so strong results are more common in it than they were.

The test relates to Plasmodium berghei. Nature of the test: Screen against P. berghei liver stage (PbLuc), transformed with Luciferase, at 10uM. It is filed as functional, HepG2. The conditions noted are these: tested at 10 uM.
For `CCCN1CCN(C(=O)Cn2nc(C(F)(F)F)c(Br)c2C2CC2)CC1`, the INHIBITION is 64.7%.

As to `Cc1cc(N)nc(SC2CCN(c3ccccc3)C2=O)n1` (configuration not stated), the INHIBITION is recorded as 6.94%. As for `CCCn1ncc(CN(Cc2cccnc2)Cc2cccs2)c1C`, the figure is -4.87%; as for `CSc1nsc(NC(=O)N2CCc3ccccc3C2)n1`, 16.5%. As for `CNC(=O)C1CCN(C(=O)NCCc2ccc(Cl)s2)CC1`, the INHIBITION stood at 23.5%. As for `O=C(NCCCN1CCc2ccccc2C1)c1ccccc1Br`, the figure is 5.03%; as for `Cc1nccc(N[C@H]2CN(CCS(C)(=O)=O)C[C@@H]2C2CC2)n1`, 39.3%; as for `CN[C@@H](C)C(=O)N(Cc1cccc(C)c1)Cc1ccccc1OC`, 34.1%. On to `CN(C(=O)Cc1ccc2c(c1)OCCO2)C1CCCC1`, for which the INHIBITION was found to be -138%.

With `COCCNS(=O)(=O)c1cccc(CSC)c1`, the INHIBITION is 20.2%. As for `Cc1cc(N[C@H]2CN(CC(C)(C)N3CCOCC3)C[C@@H]2C2CC2)ncn1`, the figure is 35.8%; as for `c1ccc(OC2COC3(CCN(Cc4ccccn4)CC3)C2)cc1` (configuration not stated), 81.2%.

With `Cc1ncsc1CN1CCOC(C)(C(=O)N2CCOCC2)C1` (configuration not stated), the INHIBITION is reported as -3.94%. Under `COCC(=O)N1CCC2(CC1)COC(COCc1ccccn1)C2` (configuration not stated) stands 33%; under `Cc1ccc(CN2CCn3c(CN(C)C(C)C)cnc3C2)s1`, 7.53%. As for `COc1ncccc1C(=O)Nc1cccc(C[S+](C)[O-])c1C` (configuration not stated), the figure is -32.2%. Turning to `Cc1nc(CN2CC[C@H]3[C@H]2CCN3c2nncs2)cs1`, the INHIBITION is reported as 40.8%. With `COc1ccccc1CNC(=O)CNc1ccccc1C(C)=O`, the INHIBITION is -33.4%. Under `CN(C)c1ccc(CC2CCN(c3cnccn3)CC2)nn1` stands -18.8%; under `CNS(=O)(=O)c1cccc(C(C)NCc2ccc(F)c(F)c2)c1` (configuration not stated), 59.4%. Under `COc1ccc(C(=O)Nc2cccc(SC)c2)c(OC)n1` stands -138%. Under `CC(C)(N)C(=O)N1CCCC(C(=O)c2ccc(C(C)(C)C)cc2)C1` (configuration not stated) stands 36.8%. Consider `Cc1ccc2c(c1)C1(CC2)CCN(c2nncs2)CC1`, for which the INHIBITION was found to be 56.8%. On to `Cn1cc(CNC2CC3(CCN(S(C)(=O)=O)CC3)c3ccccc32)cn1` (configuration not stated), for which the INHIBITION was determined as 44.8%. With `CC(NC(=O)Nc1nccs1)c1ccc(S(C)(=O)=O)cc1` (configuration not stated), the INHIBITION is listed as 16.8%. As for `CC(NC(=O)CCn1cccn1)c1ccc2c(c1)OCCO2` (configuration not stated), the figure is 22.3%; as for `Cc1noc(CNc2cc3c(cc2Cl)NC(=O)CO3)n1`, 3.13%. Under `CN1[C@H](CN2CCCC2)C[C@@H]2CN(Cc3ccoc3)CC[C@@H]21` stands -14.3%; under `CCc1nc(CS(=O)(=O)Cc2noc(C3CC3)n2)cs1`, 34%; under `O=c1cc(CN2CCCC2)nc2n1CCCN(S(=O)(=O)C1CC1)C2`, 29.5%. As for `CC(=O)Nc1cnc(-n2ccnc2)nc1`, the figure is 13.8%; as for `O=C(CO)N1CC[C@@H](N2CCN(c3ccccc3F)CC2)[C@H](O)C1`, 52.6%; as for `c1ccc(COC[C@@H]2CCC[C@]23CN(Cc2nccs2)CCO3)nc1`, 74.2%. For the compound `Cc1cc(C(=O)N2CCCC3(COCCN(CCN(C)C)C3)C2)no1` (configuration not stated), the INHIBITION is listed as 56.1%. Under `Cc1nn(C)c(Cl)c1C1CCCN1Cc1cccc(C(N)=O)c1` (configuration not stated) stands 11.2%; under `Cc1nc(C2CCCN2C(=O)Cn2cncn2)no1` (configuration not stated), -14%. Under `COc1cccc(N2CCN(Cc3nccc(OC)c3OC)CC2=O)c1` stands 11.2%; under `CCn1ncnc1CN1CCOC(Cc2cccc3ccccc23)C1` (configuration not stated), 44.3%. Consider `N#Cc1ccnc(N2CCN(C(=O)NC3CCS(=O)(=O)C3)CC2)c1` (configuration not stated), for which the INHIBITION stood at -19.9%. As for `CC(C)CNC(=O)c1sccc1-n1cnnn1`, the figure is 32.3%; as for `CCCNC(=O)c1cccc(CNCc2csc(C(C)C)n2)c1`, 55.1%. Under `Cc1cc(=O)n2ncnc2n1CC(O)c1ccccc1` (configuration not stated) stands 62.9%; under `Cc1cnc(NCc2ccncc2)nc1-c1cnn(C)c1`, 2.15%; under `CCn1cc(CN2CCCN(C(=O)c3cccn3C)CC2)cn1`, 13.6%. Regarding `O=C(NC1CC1)[C@@H]1CCO[C@@H]2CCN(C3CCCC3)C[C@H]21`, the INHIBITION is 3.25%. As for `O=C1CN(c2ccc(CNC(=O)Nc3nccs3)cc2)CCN1`, the figure is 13.8%; as for `CN(C)c1cc(NCc2cnc3n2CCN(CC2CC2)CC3)ncn1`, 17.2%.

With `CN(C)CCOC1CC2(CCN(c3cnccn3)CC2)c2ccccc21` (configuration not stated), the INHIBITION came to 31.9%. As for `Cc1ccc(S(=O)(=O)NC[C@H]2OC[C@@H](NCc3cccs3)[C@@H]2O)cc1`, the figure is 52.5%; as for `NC1CCC(CN2CCCn3nc(CNC(=O)C4CCC4)cc3C2)CC1` (configuration not stated), 18.4%.

Take `CN(C)c1cc(CC(NC(=O)C2CC2)c2ccccc2)nc(C2CC2)n1` (configuration not stated): the INHIBITION is given as 37.1%. Under `CNc1ncc(CN(C)c2nc(C3CCCC3)nc3c2cnn3C)cn1` stands 24.7%.
